# Experimental data taken from PubChem BioAssay AID1159580 (chemical genetic matrix, 2015).
# About 2,000 (36%) of roughly 5,500 compounds were called active. Inconclusive results (about 18%) are left out. Some of the results follow. Unmarked numbers belong to inactive results. No stated cut-off is given here; in the data, active means normalized growth mostly below about 0.91 (no sharp cut-off); inconclusive means no clear call, values can overlap the other calls; inactive means mostly above about 0.92.
# Experiment: chemical genetic growth profiling, strain panel (AID 1159580);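 further: tested at 20 µM; growth read once vehicle control cultures reached saturation at 30 °C; 1 = growth at the plate median or of vehicle wells; lower values mean less growth of the strain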
# Details: growth OD
compound,measurement,setting,value
CCC(=O)OCC(=O)[C@@]1(OC(=O)CC)[C@@H](C)CC2C3CCC4=CC(=O)C=C[C@]4(C)C3(F)[C@@H](O)C[C@@]21C (some centres undefined),normalized growth,"S. cerevisiae deletion strains, locus YJR043C, strain POL32, hits give low values",0.841 (active)
same,normalized growth,"S. cerevisiae deletion strains, locus YJR066W, strain TOR1, hits give low values",0.989
same,normalized growth,"S. cerevisiae deletion strains, locus YJR075W, strain HOC1, hits give low values",0.945
same,normalized growth,"S. cerevisiae deletion strains, locus YKL009W, strain mrt4, hits give low values",0.891
same,normalized growth,"S. cerevisiae deletion strains, locus YKL068W, hits give low values",0.958
same,normalized growth,"S. cerevisiae deletion strains, locus YKL085W, strain MDH1 (second series), hits give low values",0.959
same,normalized growth,"S. cerevisiae deletion strains, locus YKL085W, strain MDH1, hits give low values",0.959
same,normalized growth,"S. cerevisiae deletion strains, locus YKL160W, strain elf1, hits give low values",1.01
same,normalized growth,"S. cerevisiae deletion strains, locus YKR001C, strain vps1, hits give low values",0.916
same,normalized growth,"S. cerevisiae deletion strains, locus YKR026C, strain gcn3, hits give low values",0.997
same,normalized growth,"S. cerevisiae deletion strains, locus YKR091W, strain srl3, hits give low values",0.997
same,normalized growth,"S. cerevisiae deletion strains, locus YLL001W, strain dnm1, hits give low values",1.01
same,normalized growth,"S. cerevisiae deletion strains, locus YLL026W, hits give low values",1.01
same,normalized growth,"S. cerevisiae deletion strains, locus YLL041C, strain sdh2, hits give low values",0.994
same,normalized growth,"S. cerevisiae deletion strains, locus YLR027C, strain aat2, hits give low values",0.999
same,normalized growth,"S. cerevisiae deletion strains, locus YLR039C, strain RIC1, hits give low values",0.85
same,normalized growth,"S. cerevisiae deletion strains, locus YLR058C, strain SHM2, hits give low values",0.943
same,normalized growth,"S. cerevisiae deletion strains, locus YLR102C, strain apc9, hits give low values",0.973
same,normalized growth,"S. cerevisiae deletion strains, locus YLR113W, strain HOG1, hits give low values",1.05
same,normalized growth,"S. cerevisiae deletion strains, locus YLR221C, strain rsa3, hits give low values",1.01
same,normalized growth,"S. cerevisiae deletion strains, locus YLR258W, strain gsy2, hits give low values",0.997
same,normalized growth,"S. cerevisiae deletion strains, locus YLR262C, strain YPT6 (second series), hits give low values",1
same,normalized growth,"S. cerevisiae deletion strains, locus YLR262C, strain YPT6, hits give low values",0.772
same,normalized growth,"S. cerevisiae deletion strains, locus YLR268W, strain sec22, hits give low values",0.915
same,normalized growth,"S. cerevisiae deletion strains, locus YLR320W, strain mms22, hits give low values",1.02
same,normalized growth,"S. cerevisiae deletion strains, locus YLR330W, strain CHS5, hits give low values",0.898 (active)
same,normalized growth,"S. cerevisiae deletion strains, locus YLR342W, strain FKS1 (second series), hits give low values",0.741 (active)
same,normalized growth,"S. cerevisiae deletion strains, locus YLR342W, strain FKS1, hits give low values",1.01
same,normalized growth,"S. cerevisiae deletion strains, locus YLR357W, strain rsc2, hits give low values",1.02
same,normalized growth,"S. cerevisiae deletion strains, locus YLR370C, strain arc18, hits give low values",1
same,normalized growth,"S. cerevisiae deletion strains, locus YLR371W, strain rom2, hits give low values",0.95
same,normalized growth,"S. cerevisiae deletion strains, locus YLR384C, strain iki3, hits give low values",0.998
same,normalized growth,"S. cerevisiae deletion strains, locus YLR418C, strain cdc73, hits give low values",0.777 (active)
same,normalized growth,"S. cerevisiae deletion strains, locus YML016C, strain PPZ1, hits give low values",0.967
same,normalized growth,"S. cerevisiae deletion strains, locus YML032C, strain rad52, hits give low values",0.843 (active)
same,normalized growth,"S. cerevisiae deletion strains, locus YML120C, strain ndi1, hits give low values",0.995
same,normalized growth,"S. cerevisiae deletion strains, locus YML124C, strain tub3, hits give low values",0.953
same,normalized growth,"S. cerevisiae deletion strains, locus YMR058W, strain fet3, hits give low values",0.997
same,normalized growth,"S. cerevisiae deletion strains, locus YMR078C, strain ctf18, hits give low values",0.925
same,normalized growth,"S. cerevisiae deletion strains, locus YMR125W, strain sto1, hits give low values",0.984
same,normalized growth,"S. cerevisiae deletion strains, locus YMR129W, hits give low values",0.99
same,normalized growth,"S. cerevisiae deletion strains, locus YMR205C, strain PFK2, hits give low values",1.02
same,normalized growth,"S. cerevisiae deletion strains, locus YMR223W, strain ubp8, hits give low values",0.876 (active)
same,normalized growth,"S. cerevisiae deletion strains, locus YMR231W, strain pep5, hits give low values",1.02
same,normalized growth,"S. cerevisiae deletion strains, locus YMR307W, strain GAS1, hits give low values",0.642
same,normalized growth,"S. cerevisiae deletion strains, locus YNL067W, strain RPL9B, hits give low values",0.994
same,normalized growth,"S. cerevisiae deletion strains, locus YNL071W, strain lat1, hits give low values",0.998
same,normalized growth,"S. cerevisiae deletion strains, locus YNL128W, strain TEP1, hits give low values",0.941
same,normalized growth,"S. cerevisiae deletion strains, locus YNL153C, strain GIM3, hits give low values",0.945
same,normalized growth,"S. cerevisiae deletion strains, locus YNL183C, strain NPR1, hits give low values",0.974
same,normalized growth,"S. cerevisiae deletion strains, locus YNL209W, strain ssb2, hits give low values",0.994
same,normalized growth,"S. cerevisiae deletion strains, locus YNL233W, strain BNI4, hits give low values",0.902
same,normalized growth,"S. cerevisiae deletion strains, locus YNL248C, strain rpa49, hits give low values",0.994
same,normalized growth,"S. cerevisiae deletion strains, locus YNL250W, strain rad50, hits give low values",0.907
same,normalized growth,"S. cerevisiae deletion strains, locus YNL271C, strain bni1, hits give low values",0.951
same,normalized growth,"S. cerevisiae deletion strains, locus YNL298W, strain CLA4, hits give low values",0.942
same,normalized growth,"S. cerevisiae deletion strains, locus YNL307C, strain MCK1, hits give low values",0.835 (active)
same,normalized growth,"S. cerevisiae deletion strains, locus YNL322C, strain KRE1 (second series), hits give low values",0.982
same,normalized growth,"S. cerevisiae deletion strains, locus YNR049C, strain mso1, hits give low values",0.999
same,normalized growth,"S. cerevisiae deletion strains, locus YNR052C, strain pop2, hits give low values",0.955
same,normalized growth,"S. cerevisiae deletion strains, locus YOL012C, strain htz1",1.01
same,normalized growth,"S. cerevisiae deletion strains, locus YOL147C, strain pex11, hits give low values",0.958
same,normalized growth,"S. cerevisiae deletion strains, locus YOR001W, strain rrp6, hits give low values",0.992
same,normalized growth,"S. cerevisiae deletion strains, locus YOR061W, strain CKA2, hits give low values",0.93
same,normalized growth,"S. cerevisiae deletion strains, locus YOR069W, strain VPS5, hits give low values",0.973
same,normalized growth,"S. cerevisiae deletion strains, locus YOR070C, strain gyp1, hits give low values",1
same,normalized growth,"S. cerevisiae deletion strains, locus YOR080W, strain dia2, hits give low values",1.01
same,normalized growth,"S. cerevisiae deletion strains, locus YOR083W, strain WHI5, hits give low values",1
same,normalized growth,"S. cerevisiae deletion strains, locus YOR106W, strain vam3, hits give low values",0.995
same,normalized growth,"S. cerevisiae deletion strains, locus YOR136W, strain idh2, hits give low values",0.981
same,normalized growth,"S. cerevisiae deletion strains, locus YOR144C, strain elg1, hits give low values",0.953
same,normalized growth,"S. cerevisiae deletion strains, locus YOR184W, strain ser1, hits give low values",0.838 (active)
same,normalized growth,"S. cerevisiae deletion strains, locus YOR231W, strain MKK1, hits give low values",0.994
same,normalized growth,"S. cerevisiae deletion strains, locus YOR265W, strain rbl2, hits give low values",1.01
same,normalized growth,"S. cerevisiae deletion strains, locus YOR270C, strain vph1, hits give low values",0.887
same,normalized growth,"S. cerevisiae deletion strains, locus YOR290C, strain snf2, hits give low values",0.981
same,normalized growth,"S. cerevisiae deletion strains, locus YOR316C, strain cot1, hits give low values",0.961
same,normalized growth,"S. cerevisiae deletion strains, locus YPL051W, strain arl3, hits give low values",1
same,normalized growth,"S. cerevisiae deletion strains, locus YPL055C, strain LGE1, hits give low values",0.853
same,normalized growth,"S. cerevisiae deletion strains, locus YPL078C, strain atp4, hits give low values",0.996
same,normalized growth,"S. cerevisiae deletion strains, locus YPL106C, strain sse1, hits give low values",1.03
same,normalized growth,"S. cerevisiae deletion strains, locus YPL240C, strain hsp82, hits give low values",0.997
same,normalized growth,"S. cerevisiae deletion strains, locus YPL256C, strain CLN2, hits give low values",0.998
same,normalized growth,"S. cerevisiae deletion strains, locus YPR119W, strain clb2, hits give low values",0.953
same,normalized growth,"S. cerevisiae deletion strains, locus YPR141C, strain kar3, hits give low values",0.964
same,normalized growth,"S. cerevisiae deletion strains, locus YPR163C, strain tif3, hits give low values",0.942
same,normalized growth,"S. cerevisiae deletion strains, locus YPR167C, strain met16, hits give low values",0.936
same,normalized growth,"S. cerevisiae deletion strains, strain wtn01, hits give low values",0.959
same,normalized growth,"S. cerevisiae strains, strain wild type, hits give low values",0.929
